# Measured values reported in the supplement of paper PMC8728848.
# Many of the other results were omitted from the sample, so the strongest signals are more common in it than they were.
# B1: UEA-I (Ulex europaeus), P22972 (protein)
# chain: SDDLSFKFKNFSQNGKDLSFQGDASVIETGVLQLNKVGNNLPDETGGIARYIAPIHIWNCNTGEVASFITSFSFFMETSANPKAATDGLTFFLAPPDSPLRRAGGYFGLFEDTKDNDSSYQTVAVEFDTIGSPVNFDDPGFPHIGIDVNRVKSINAERWNKRYGLNNVANVEIIYEASSKTLTASLTYPSDQTSISVTSIVDLKEILPEWVSVGFSGGTYIGRQATHEVLNWYFTSNLINTNS
# Tests used:
# Experiment in all cases: glycan array binding signal (z-score within array); higher = stronger binding
# Settings in all cases: glycan notation: IUPAC condensed, linker removed
# [1] = target: Gal(b1-4)GlcNAc(b1-2)Man(a1-6)[GlcNAc(b1-2)Man(a1-3)]Man(b1-4)GlcNAc(b1-4)GlcNAc
# Outline: (§1)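 From the Consortium for Functional Glycomics database, 3228 arrays were curated, keeping only those whose protein sequence was available. Binding is given as a within-array Z-score averaged across arrays sharing a protein sequence and across linkers. Negative Z-scores can be read as non-binding.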
# [2] = target: Gal3S(b1-4)[Fuc(a1-3)]GlcNAc6S
# Outline: as §1
# Gal6S(b1-4)Glc6S = target: Gal6S(b1-4)Glc6S
# Outline: as §1
# [3] = target: GalNAc(a1-3)GalNAc(a1-3)Gal(a1-4)Gal(b1-4)GlcNAc
# Outline: as §1
# [4] = target: GalNAc(b1-3)Gal(a1-6)Gal(b1-4)Glc
# Outline: as §1
# Glc(a1-6)Glc(a1-6)Glc = target: Glc(a1-6)Glc(a1-6)Glc
# Outline: as §1
# [5] = target: GlcNAc(b1-2)Gal(b1-3)GalNAc
# Outline: as §1
# [6] = target: GlcNAc(b1-3)Gal(b1-4)GlcNAc(b1-2)Man(a1-3)[GlcNAc(b1-3)Gal(b1-4)GlcNAc(b1-2)Man(a1-6)]Man(b1-4)GlcNAc(b1-4)GlcNAc
# Outline: as §1
# [7] = target: GlcNAc(b1-3)[GlcNAc(b1-6)]Gal(b1-4)GlcNAc
# Outline: as §1
# [8] = target: GlcNAc(b1-3)[GlcNAc(b1-6)]GalNAc
# Outline: as §1
# Kdn(a2-3)Gal(b1-3)GlcNAc = target: Kdn(a2-3)Gal(b1-3)GlcNAc
# Outline: as §1
# [9] = target: Man(a1-2)Man(a1-2)Man(a1-3)[Man(a1-2)Man(a1-3)[Man(a1-2)Man(a1-6)]Man(a1-6)]Man(b1-4)GlcNAc(b1-4)GlcNAc
# Outline: as §1
# [10] = target: Man(a1-2)Man(a1-3)[Man(a1-2)Man(a1-6)]Man(a1-6)[Man(a1-2)Man(a1-2)Man(a1-3)]Man
# Outline: as §1
# [11] = target: Man(a1-3)[Man(a1-6)]Man(a1-6)[Man(a1-3)]Man
# Outline: as §1
# [12] = target: Neu5Ac(a2-3)Gal(b1-3)GlcNAc(b1-3)Gal(b1-4)GlcNAc
# Outline: as §1
# [13] = target: Neu5Ac(a2-3)Gal(b1-3)[Neu5Ac(a2-3)Gal(b1-4)]GlcNAc
# Outline: as §1
# [14] = target: Neu5Ac(a2-3)Gal(b1-4)GlcNAc(b1-2)Man(a1-3)[Neu5Ac(a2-6)Gal(b1-4)GlcNAc(b1-2)Man(a1-6)]Man(b1-4)GlcNAc(b1-4)GlcNAc
# Outline: as §1
# [15] = target: Neu5Ac(a2-3)Gal(b1-4)GlcNAc(b1-3)GalNAc
# Outline: as §1
# [16] = target: Neu5Ac(a2-3)Gal(b1-4)GlcNAc(b1-6)GalNAc
# Outline: as §1
# [17] = target: Neu5Ac(a2-6)Gal(b1-4)GlcNAc(b1-2)Man(a1-3)Man(b1-4)GlcNAc(b1-4)GlcNAc
# Outline: as §1
# [18] = target: Neu5Ac(a2-6)Gal(b1-4)GlcNAc(b1-2)Man(a1-3)[Man(a1-6)]Man(b1-4)GlcNAc(b1-4)GlcNAc
# Outline: as §1
# [19] = target: Neu5Ac(a2-6)Gal(b1-4)GlcNAc(b1-3)Gal(b1-4)GlcNAc(b1-6)[Gal(b1-3)]GalNAc
# Outline: as §1
# [20] = target: Neu5Ac(a2-6)Gal(b1-4)GlcNAc(b1-3)GalNAc
# Outline: as §1
# [21] = target: Neu5Ac(a2-8)Neu5Ac(a2-3)[GalNAc(b1-4)]Gal(b1-4)Glc
# Outline: as §1
# [22] = target: Neu5Ac9Ac(a2-6)Gal(b1-4)GlcNAc
# Outline: as §1
# [23] = target: Neu5Gc(a2-8)Neu5Gc(a2-3)Gal(b1-4)GlcNAc
# Outline: as §1
# [24] = target: Neu5Gc(b2-6)Gal(b1-4)GlcNAc
# Outline: as §1
binder,measurement,setting,value
B1,glycan array binding signal (z-score),[1],-0.155
same,glycan array binding signal (z-score),[2],-0.212
same,glycan array binding signal (z-score),Gal6S(b1-4)Glc6S,-0.098
same,glycan array binding signal (z-score),[3],-0.179
same,glycan array binding signal (z-score),[4],-0.21
same,glycan array binding signal (z-score),Glc(a1-6)Glc(a1-6)Glc,-0.204
same,glycan array binding signal (z-score),[5],-0.195
same,glycan array binding signal (z-score),[6],-0.128
same,glycan array binding signal (z-score),[7],-0.266
same,glycan array binding signal (z-score),[8],-0.17
same,glycan array binding signal (z-score),Kdn(a2-3)Gal(b1-3)GlcNAc,-0.222
same,glycan array binding signal (z-score),[9],-0.378
same,glycan array binding signal (z-score),[10],-0.191
same,glycan array binding signal (z-score),[11],-0.125
same,glycan array binding signal (z-score),[12],-0.274
same,glycan array binding signal (z-score),[13],-0.122
same,glycan array binding signal (z-score),[14],-0.209
same,glycan array binding signal (z-score),[15],-0.22
same,glycan array binding signal (z-score),[16],-0.243
same,glycan array binding signal (z-score),[17],-0.227
same,glycan array binding signal (z-score),[18],-0.216
same,glycan array binding signal (z-score),[19],-0.032
same,glycan array binding signal (z-score),[20],-0.148
same,glycan array binding signal (z-score),[21],-0.259
same,glycan array binding signal (z-score),[22],-0.244
same,glycan array binding signal (z-score),[23],-0.238
same,glycan array binding signal (z-score),[24],-0.1
